Inconclusive results are not listed. Calls of active or inactive are those of the source. Calls follow the shape of the dose curve; as a rule, active = well fitted curve in the direction sought with a large enough effect; inconclusive = small, poorly fitted or top-dose-only effect, or another doubt; inactive = no such curve, though single readings can be large; an effect the other way counts as inactive or inconclusive.
Key:
[1] = biological target: Calcium and integrin-binding protein 1 (Homo sapiens) (UniProt Q99828); assay: Primary qHTS for Identification of Calcium Integrin Binding Protein 1 (CIB1) Competitor (AID 1508620);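 also: GST tagged CIB1 binding a fluorescein labelled alphaIIb integrin peptide tracer; top concentration of the series differs between compounds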
Sequence of Calcium and integrin-binding protein 1 (Homo sapiens) (Q99828 whole entry, looked up): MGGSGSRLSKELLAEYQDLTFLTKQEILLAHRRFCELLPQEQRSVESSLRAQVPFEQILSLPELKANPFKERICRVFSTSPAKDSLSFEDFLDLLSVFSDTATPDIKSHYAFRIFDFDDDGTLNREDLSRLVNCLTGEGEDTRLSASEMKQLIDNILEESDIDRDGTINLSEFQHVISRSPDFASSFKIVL
Summary of the method: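 Fluorescence polarization competition: GST-tagged CIB1 (1 uM final) preincubated with compound 15 min at room temperature, then FITC-labelled alphaIIb peptide (100 nM final) added. After 15 min at room temperature, polarization read at Ex 480/Em 540.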

[2] = Primary qHTS for inhibitors of nuclear receptor binding SET domain protein 2 (NSD2) in an isogenic RCH-ACV NSD2 p.E1099K mutant (9B) (AID 1645876); also: nearly all actives have a fitted effect of over 70% in size
[3] = Primary qHTS for inhibitors of nuclear receptor binding SET domain protein 2 (NSD2) in an RCH-ACV wild type WT cells (2C) (AID 1645877); also: nearly all actives have a fitted effect of over 70% in size
% is scaled to controls: 0 for no effect and ±100 for the full control effect.

OCC(O)C(c1c[nH]c2ccccc12)c1c[nH]c2ccccc12 (stereo not given)
inactive: Potency [1] | Potency [2] | Potency [3]

COC(=O)c1ccc(OC)cc1O[C@@H]1O[C@H](CO[C@@H]2OC[C@@H](O)[C@H](O)[C@H]2O)[C@@H](O)[C@H](O)[C@H]1O
inactive: Potency [1] | Potency [2] | Potency [3]

CC(NC(=O)CC(=O)O)C(=O)Nc1ccccc1C(N)=O (stereo not given)
inactive: Potency [1] | Potency [2] | Potency [3]

CC1C(=O)OCC2=CC[N+]3([O-])CCC(OC(=O)C(C)(O)C1(C)O)C23 (stereo not given)
inactive: Potency [1] | Potency [2] | Potency [3]

C=C[C@@]1(C)CCC2=C([C@H]1OC(C)=O)[C@H](OC(C)=O)CC1[C@](C)(C(=O)OC)CC[C@H](OC(C)=O)[C@]21C (stereo not given in full)
inactive: Potency [1] | Potency [2] | Potency [3]

CC1=C(C(=O)OC2OC(COC3OC(CO)C(O)C(O)C3O)C(O)C(O)C2O)C(C)(C)CCC1 (stereo not given)
inactive: Potency [1] | Potency [2] | Potency [3]

C/C(=C/CO)CC[C@H]1[C@]2(C)C[C@H](O)CC(C)(C)[C@H]2CC[C@]1(C)O
inactive: Potency [1] | Potency [2] | Potency [3]

CC1C2=CC(=O)OC2(O)CC2C1C(O)CC1C(C)(CO)CCCC21C (stereo not given)
inactive: Potency [1] | Potency [2] | Potency [3]

C=C1C[C@H](O)[C@@H](O)[C@@]2(C)C1[C@@H](O)[C@H]1OC(=O)C3[C@@H](C)[C@@H](O)[C@H](O)C2[C@]31C (stereo not given in full)
inactive: Potency [1] | Potency [2] | Potency [3]

O=C(O)CCc1c(C(=O)O)[nH]c2cc(Cl)cc(Cl)c12
inactive: Potency [1] | Potency [2] | Potency [3]

COC(=O)C1=COC(OC2OC(CO)C(O)C(O)C2O)C2C(COC(=O)/C=C/c3ccc(O)c(O)c3)C(O)C(O)C12 (stereo not given)
inactive: Potency [1] | Potency [2] | Potency [3]

CC1=C(CC/C(C)=C/C(=O)O)[C@@]2(C)CCCC(C)(C)C2CC1=O (stereo not given in full)
inactive: Potency [1] | Potency [2] | Potency [3]

C[C@@]12CC3(S(=O)(=O)O)OC(O1)[C@]1(COC(=O)c4ccccc4)[C@H]3C[C@]21O[C@@H]1O[C@H](CO)[C@@H](O)[C@H](O)[C@H]1O
inactive: Potency [1] | Potency [2] | Potency [3]

O=C(OC[C@H]1O[C@H](O[C@]2(CO)O[C@H](CO)[C@@H](O)[C@@H]2O)[C@H](O)[C@@H](O)[C@@H]1O)c1ccc(O)cc1
inactive: Potency [1] | Potency [2] | Potency [3]

CC(=O)OCC(Cc1ccccc1)NC(=O)C(Cc1ccccc1)NC(=O)c1ccccc1 (stereo not given)
inactive: Potency [1] | Potency [2] | Potency [3]

C[C@@H]1O[C@@H](O[C@H]2[C@H](OC(=O)[C@]34CCC(C)(C)C[C@H]3C3=CCC5[C@@]6(C)C[C@@H](O)[C@@H](O)[C@@](C)(CO)C6[C@H](O)C[C@@]5(C)[C@]3(C)CC4)OC[C@H](O)[C@@H]2O)[C@H](O)[C@H](O)[C@H]1O[C@@H]1OC[C@@H](O)[C@H](O[C@H]2O[C@H](C)[C@@H](O)[C@H](O)[C@@H]2O)[C@H]1O (stereo not given in full)
inactive: Potency [1] | activity change, negative = viability loss [2] -2.76% [at 9.23 µM] | activity change, negative = cell killing [3] -1.27% [at 9.23 µM]

CC(C)(O)C1CC=C(C(=O)OC[C@H]2O[C@@H](Oc3cc(C(=O)O)cc(O)c3O)[C@H](O)[C@@H](O)[C@@H]2O)CC1 (stereo not given in full)
inactive: Potency [1] | Potency [2] | Potency [3]

CC1=CCC[C@@H]2[C@](CCc3ccoc3)(C(=O)O)[C@H](C)CC[C@@]12C
inactive: Potency [1] | Potency [2] | Potency [3]

CC(C)=C1CC2[C@](C)(CC[C@@H](OC(=O)C3(C)OC3C)[C@@]2(C)O)CC1=O (stereo not given in full)
inactive: Potency [1] | Potency [2] | Potency [3]

C=C1C(O)C(OC(=O)c2ccccc2)C2C(C)(C(=O)O)CCCC2(C)C1CC/C(C)=C\CO (stereo not given)
inactive: Potency [1] | Potency [2] | Potency [3]

CC(C)CC(=O)NCCn1cc(C(=O)O)c(=O)cc1C(O)c1ccccc1 (stereo not given)
inactive: Potency [1] | Potency [2] | Potency [3]

COC(=O)C1=CO[C@@H](O[C@@H]2O[C@H](CO)[C@@H](O)[C@H](O)[C@H]2O)[C@H]2[C@@H]1[C@H](O)C[C@]2(C)O
inactive: Potency [1] | Potency [2] | Potency [3]

COc1c2cc(c(O[C@@H]3O[C@H](CO)[C@@H](O)[C@H](O)[C@H]3O)c1OC)CCCCC(O)CCc1ccc(O)c-2c1 (stereo not given in full)
inactive: Potency [1] | Potency [2] | Potency [3]

O=C(O)c1ccnc2cc(C(OCC3CCC(F)(F)CC3)c3ccccc3Cl)[nH]c12 (stereo not given)
inactive: Potency [1] | Potency [2] | Potency [3]

C[C@@H]1O[C@@H](O[C@H]2[C@H](O)[C@@H](O)[C@H](OC(=O)[C@]34CCC(C)(C)C[C@H]3C3=CCC5[C@@]6(C)CC[C@H](O[C@@H]7O[C@H](C(=O)O)[C@@H](O)[C@H](O)[C@H]7O)C(C)(C)C6CC[C@@]5(C)[C@]3(C)CC4)O[C@@H]2CO)[C@H](O)[C@H](O)[C@H]1O (stereo not given in full)
inactive: Potency [1] | activity change, negative = viability loss [2] -5.91% [at 9.23 µM] | activity change, negative = cell killing [3] -1.6% [at 9.23 µM]
